Laboratory results published in the supplement of paper PMC9446081.
In all, about 39,000 compounds went through this assay and about 220 (0.56%) showed activity. The sample holds actives, similar compounds and a random draw of the others, so the mix is not that of the screen.

Test system: Escherichia coli K-12 BW25113
Assay: relative growth (OD600 normalised to plate interquartile mean) (fraction); higher = less growth inhibition, active = 0.2 or less
Conditions: 50 µM; LB; incubation time: overnight (16-24 h)
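Also: Wild-type cells incubated without shaking, value is the mean of two biological replicates.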

SMILES | relative growth
Nc1ccc(OCC(=O)N2CCOCC2)cc1 | 1.03 (inactive)
O=C(Oc1ccc(Cl)cc1)c1sc2ccccc2c1Cl | 1.05 (inactive)
Cc1noc(C)c1S(=O)(=O)Nc1cccc2c1O[C@H](CN(C)S(=O)(=O)c1cccs1)[C@H](C)CN([C@@H](C)CO)C2=O | 1 (inactive)
CCS(=O)(=O)Nc1ccc2c(c1)C(=O)N(C)[C@@H]1CC[C@@H](CC(=O)NCc3ccc(OC)cc3)O[C@@H]1CO2 | 1.01 (inactive)
O=C1CN(/N=C/c2ccc([N+](=O)[O-])o2)C(=O)N1 | 0.031 (active)
Cc1ccc(S(=O)(=O)N(C)C[C@@H]2OCCCC[C@H](C)Oc3ccc(NC(=O)Nc4ccc(F)cc4)cc3C(=O)N([C@H](C)CO)C[C@H]2C)cc1 | 0.983 (inactive)
NC(=O)[C@@H]1C(=O)C[C@@H]2C[C@@H]3Cc4cccc(O)c4C(=O)[C@@H]3C(=O)[C@]2(O)C1=O | 0.164 (active)
NCCCC[C@@H](N)C(=O)N[C@@H](Cc1c[nH]c2ccccc12)C(=O)N[C@@H](CCCCN)C(=O)O | 0.994 (inactive)
CO[C@H]1CN(C)C(=O)c2ccc(NS(C)(=O)=O)cc2OC[C@H](C)N(C(=O)C2CCCCC2)C[C@@H]1C | 0.962 (inactive)
Cc1cc(C)n(CCNC(=O)[C@H]2CCCN(c3cccc4c3C(=O)N(Cc3ccc5c(c3)OCO5)C4=O)C2)n1 | 0.993 (inactive)
C[C@@H]1CN([C@H](C)CO)C(=O)c2cc(C#CCN(C)C)cnc2O[C@H]1CN(C)C(=O)CCN1CCCCC1 | 0.983 (inactive)
Cc1cc(C)c(NC(=O)[C@@H](N)Cc2ccccc2)c(Cl)c1 | 1.02 (inactive)
C[C@H]1CN([C@@H](C)CO)S(=O)(=O)c2ccc(Br)cc2O[C@@H]1CN(C)C(=O)c1cccnc1 | 0.972 (inactive)
Cc1noc(C)c1S(=O)(=O)Nc1ccc2c(c1)C(=O)N([C@@H](C)CO)C[C@H](C)[C@@H](CN(C)Cc1ccccc1)O2 | 0.968 (inactive)
CCCC#Cc1ccc2c(c1)O[C@H](CN(C)Cc1ccc3c(c1)OCO3)[C@H](C)CN([C@H](C)CO)S2(=O)=O | 1.05 (inactive)
C[C@@H]1CN([C@H](C)CO)C(=O)c2ccccc2-c2ccccc2CO[C@@H]1CN(C)S(=O)(=O)c1cn(C)cn1 | 0.997 (inactive)
O=C1NCCN1c1ncc([N+](=O)[O-])s1 | 0.0407 (active)
CN(C)CC(=O)N[C@@H]1C=C[C@H](CC(=O)O)O[C@H]1CO | 0.997 (inactive)
COc1ccc(C#Cc2ccc3c(c2)O[C@@H](CN(C)C(=O)CN2CCOCC2)[C@@H](C)CN([C@H](C)CO)S3(=O)=O)cc1 | 0.997 (inactive)
C[C@@H]1CN([C@H](C)CO)C(=O)c2cc(NS(=O)(=O)c3ccc(F)cc3)ccc2O[C@H]1CN(C)S(=O)(=O)c1cn(C)cn1 | 1.04 (inactive)
C[C@@H]1CCCCO[C@H](CN(C)S(=O)(=O)c2ccc(F)cc2)[C@H](C)CN([C@@H](C)CO)C(=O)c2cc(NC(=O)Nc3ccc4c(c3)OCO4)ccc2O1 | 1 (inactive)
COc1ccc(Cc2cnc(N)nc2N)cc1OC | 0.0502 (active)
C[C@H](CO)N1C[C@H](C)[C@H](CN(C)Cc2ccccc2)OCCCC[C@H](C)Oc2ccc(NC(=O)C3CCCCC3)cc2C1=O | 1.01 (inactive)

SMILES | relative growth
C[C@H]1CN([C@@H](C)CO)C(=O)Cc2cc(NC(=O)CCN3CCOCC3)ccc2O[C@@H]1CN(C)Cc1ccccc1 | 1.01 (inactive)
O=C(C[C@@H]1CC[C@H](NC(=O)c2cnccn2)[C@@H](CO)O1)NCc1ccccc1F | 0.993 (inactive)
CCCCCCCCCCCCCCCC(=O)OC[C@H](NC(=O)C(Cl)Cl)[C@H](O)c1ccc([N+](=O)[O-])cc1 | 0.604 (inactive)
NCC1OC(OC2C(N)CC(N)C(OC3OC(CO)C(O)C(N)C3O)C2O)C(O)C(O)C1O.O=S(=O)(O)O (configuration not stated) | 0.982 (inactive)
CO[C@H]1CN(C)C(=O)c2cc(NC(C)=O)ccc2OC[C@@H](C)N(S(=O)(=O)c2cn(C)cn2)C[C@@H]1C | 1.01 (inactive)
CC(N)O.Cc1cc(CC(C)CC(C)(C)C)n(O)c(=O)c1 (configuration not stated) | 0.0449 (active)
CCCN1C[C@H](C)[C@@H](O)[C@](C)(O)[C@@H](CC)OC(=O)[C@H](C)[C@@H](O[C@H]2C[C@@](C)(OC)[C@@H](O)[C@H](C)O2)[C@H](C)[C@@H](O[C@@H]2O[C@H](C)C[C@H](N(C)C)[C@H]2O)[C@](C)(O)C[C@H]1C | 0.116 (active)
C[C@H]1CC/C=C\[C@H]2O[C@@]34C=CCN(c5ccc6ccccc6c5)C(=O)[C@H]3N(CCO)C(=O)[C@@H]4[C@@H]2C(=O)O1 | 0.983 (inactive)
C[C@@H]1CN([C@H](C)CO)C(=O)c2cc(NC(=O)Nc3ccc(C(F)(F)F)cc3)ccc2O[C@H]1CN(C)Cc1ccc(C(F)(F)F)cc1 | 1.02 (inactive)
Nc1ncccc1O | 1.03 (inactive)
Cc1noc(C)c1S(=O)(=O)N(C)C[C@@H]1Oc2ccc(NS(C)(=O)=O)cc2CC(=O)N([C@@H](C)CO)C[C@H]1C | 1.01 (inactive)
Cc1ccc(S(=O)(=O)N2C[C@@H](O)COC[C@H]3O[C@H](CC(=O)N[C@H]4CCN(Cc5ccccc5)C4)CC[C@@H]32)cc1 | 1.01 (inactive)
COc1ccc(S(=O)(=O)N(C)C[C@H]2Oc3ccc(NS(=O)(=O)c4ccc(F)cc4)cc3C(=O)N([C@H](C)CO)C[C@H]2C)cc1 | 1.02 (inactive)
C[C@H]1CN([C@@H](C)CO)C(=O)Cc2cc(NC(=O)Nc3ccccc3)ccc2O[C@H]1CN(C)Cc1ccc(Oc2ccccc2)cc1 | 1.01 (inactive)
Nc1ccccc1C(=O)NCCN1CCNC1=O | 1.01 (inactive)
COCC1=C(C(=O)OC(C)OC(=O)OC(C)C)N2C(=O)C(NC(=O)C(=NOC)c3csc(N)n3)C2SC1 (configuration not stated) | 0.551 (inactive)
COC1C=COC2(C)Oc3c(C)c(O)c4c(O)c(c(C=NN5CCN(C)CC5)c(O)c4c3C2=O)NC(=O)C(C)=CC=CC(C)C(O)C(C)C(O)C(C)C(OC(C)=O)C1C (configuration not stated) | 0.0777 (active)
CN(C)[C@@H]1C(=O)[C@@H](C(N)=O)C(=O)[C@@]2(O)C(=O)[C@H]3C(=O)c4c(O)cccc4C[C@H]3C[C@@H]12 | 0.972 (inactive)
CO[C@@H]1CN(C)C(=O)c2cc(NS(=O)(=O)c3cn(C)cn3)ccc2OC[C@@H](C)N(Cc2cccc(F)c2)C[C@@H]1C | 1.02 (inactive)
Cc1noc(C)c1NC(=O)N(C)C[C@@H]1Oc2c(NC(=O)Nc3ccc(C(F)(F)F)cc3)cccc2C(=O)N([C@@H](C)CO)C[C@@H]1C | 0.943 (inactive)
NC[C@@H]1O[C@H](O[C@H]2[C@@H](O)[C@H](O[C@@H]3[C@@H](O)[C@H](N)C[C@H](N)[C@H]3O[C@@H]3O[C@H](CO)[C@@H](O)C[C@H]3N)O[C@@H]2CO)[C@H](N)[C@@H](O)[C@@H]1O[C@H]1O[C@H](CO)[C@@H](O)[C@H](O)[C@@H]1O | 1.01 (inactive)
COC(=O)[C@H](Cc1ccc(N=[N+]=[N-])cc1)N1CC2=C[C@@H](C3CC3)n3c(=O)n(C)c(=O)n3[C@H]2[C@@H]1[C@@H](O)Cc1ccccc1 | 0.989 (inactive)
C[C@H]1CN([C@@H](C)CO)C(=O)c2cccc(NC(=O)C3CC3)c2O[C@@H]1CN(C)S(=O)(=O)c1ccc(Cl)cc1 | 1 (inactive)

SMILES | relative growth
CCC(=O)Nc1ccc2c(c1)C(=O)N(C)C[C@H](OC)[C@H](C)CN(C(=O)CN1CCOCC1)[C@H](C)CO2 | 0.974 (inactive)
C[C@@H]1CCCCO[C@@H](CN(C)C(=O)CCC(F)(F)F)[C@H](C)CN([C@H](C)CO)C(=O)c2cc(NS(=O)(=O)c3ccccc3)ccc2O1 | 0.994 (inactive)
C(=C\c1ccccc1)/CSc1ncnc2c1oc1ccccc12 | 1.02 (inactive)
CC(C)[C@@H](CC[C@@H](C)[C@H]1CC[C@H]2[C@@H]3[C@H](O)C[C@H]4C[C@@H](NCCCNCCCCN)CC[C@]4(C)[C@H]3CC[C@]12C)OS(=O)(=O)O | 0.137 (active)
Cc1noc(C)c1NC(=O)Nc1ccc2c(c1)C(=O)N([C@@H](C)CO)C[C@@H](C)[C@H](CN(C)C(=O)Nc1ccc(C(F)(F)F)cc1)OCCCC[C@H](C)O2 | 1.02 (inactive)
C[N+](C)(CCOc1ccccc1)Cc1ccccc1.O=C(O)c1cc2ccccc2c(Br)c1O | 0.944 (inactive)
O=C(NO)c1cn(CC(=O)N2CCC3(CC2)C(=O)NCN3c2ccccc2)nn1 | 0.94 (inactive)
CCOC(=O)c1c(C)cc(O)c(C=O)c1O | 0.0424 (active)
CC(=O)Nc1ncc([N+](=O)[O-])s1 | 0.923 (inactive)
Nc1nc(C(=CCC(=O)O)C(=O)NC2C(=O)N3C(C(=O)O)=CCSC23)cs1 (configuration not stated) | 0.0485 (active)
CCCC[P+](CCCC)(CCCC)Cc1ccc(NC(=O)[C@H](Cc2ccc3ccccc3c2)N/C(=N/C2CCCCC2)NC2CCCCC2)cc1 | 0.0326 (active)
C[C@H]1CN([C@@H](C)CO)C(=O)CCCn2nncc2CO[C@@H]1CN(C)Cc1cccc2c1OCCCO2 | 0.992 (inactive)
CN(C)C(=O)C[C@H]1C=C[C@H](NC(=O)C2CCOCC2)[C@H](CO)O1 | 1.01 (inactive)
O=C(NCc1ccccc1)[C@@H]1c2ccccc2C(=O)N(Cc2ccccc2C(F)(F)F)[C@H]1c1ccc(CO)cc1 | 1 (inactive)
C[C@@H]1CN([C@@H](C)CO)C(=O)c2cc(NC(=O)Nc3ccc4c(c3)OCO4)ccc2O[C@@H](C)CCCCO[C@@H]1CN(C)C(=O)NC1CCCCC1 | 1.04 (inactive)
CC1(C)S[C@@H]2[C@H](NC(=O)[C@H](NC(=O)N3CCNC3=O)c3ccccc3)C(=O)N2[C@H]1C(=O)O | 0.0984 (active)
Cc1ccc(S(=O)(=O)N(C)C[C@@H]2Oc3c(NC(=O)Nc4cccc5ccccc45)cccc3C(=O)N([C@H](C)CO)C[C@@H]2C)cc1 | 1 (inactive)
CCC1OC(=O)C(C)C(OC2CC(C)(OC)C(O)C(C)O2)C(C)C(OC2OC(C)CC(N(C)C)C2O)C(C)(O)CC(C)C(=O)C(C)C(O)C1(C)O (configuration not stated) | 0.408 (inactive)
COc1ccc(NC(=O)Nc2ccc3c(c2)CC(=O)N([C@H](C)CO)C[C@@H](C)[C@@H](CN(C)S(=O)(=O)c2c(C)noc2C)O3)cc1 | 0.969 (inactive)
CC(C)(C)c1ccc(NC(=O)N[C@H]2CCCc3ccccc32)cc1 | 1.03 (inactive)
CCCCCCCCCCCCCCCC(=O)OCC(NC(=O)C(Cl)Cl)C(O)c1ccc([N+](=O)[O-])cc1 (configuration not stated) | 0.559 (inactive)
